High-throughput results (PubChem BioAssay)
ADAM17 inh – ADAM17 inhibitors, primary screen, biochemical, QFRET; Disintegrin and metalloproteinase domain-containing protein 17 (Homo sapiens), P78536; recombinant ADAM17, EDANS/DABCYL FRET peptide cleavage; inhibition, % at 6.95 µM; 370,000 tested, 0.83% active;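 active means inhibition above the mean of compounds lying between control limits plus 3 SD, set per campaign, cut at about 8.5% in these data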;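 further: 0% = DMSO-only wells as the low control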
APOBEC3A inh – APOBEC3A ssDNA deaminase inhibitors, primary screen, selectivity assay for APOBEC3G inhibitor project, biochemical, FAM/TAMRA oligo cleavage fluorescence; recombinant A3A, FAM/TAMRA ssDNA deamination fluorescence; 330,000 tested, 0.41% active; inhibition, % at 20 µM;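 active means at least 40% inhibition at 20 µM here, with at most 30% in a related deaminase screen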;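 further: plate controls were A3A with DMSO for no effect and wells lacking A3A enzyme for full effect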
Target sequence (P31941 whole entry, looked up): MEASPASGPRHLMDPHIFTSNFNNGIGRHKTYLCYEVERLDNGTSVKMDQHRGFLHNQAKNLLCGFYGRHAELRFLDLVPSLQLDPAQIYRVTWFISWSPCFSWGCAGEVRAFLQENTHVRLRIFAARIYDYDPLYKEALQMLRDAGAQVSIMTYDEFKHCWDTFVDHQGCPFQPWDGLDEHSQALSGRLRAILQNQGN
ADAM10 inh – human ADAM10 inhibitors, primary screen, biochemical, QFRET, HTS; Disintegrin and metalloproteinase domain-containing protein 10 (Homo sapiens), O14672; recombinant ADAM10, EDANS/DABCYL FRET peptide cleavage, 3 h; inhibition, % at 7 µM; 370,000 tested, 0.62% active; AID 720582, 2013;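 active means inhibition above a per-campaign cutoff equal to the mean of compounds falling between control-based bounds plus 3 SD, cut at about 20% in these data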;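 further: 0% = DMSO wells while the 100% control is not disclosed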
CendR NRP1 mod – modulators of CendR peptide binding to NRP-1, primary screen, biochemical, fluorescence polarization, uHTS. inhibition, % at 25 µM. FAM-RPARPAR peptide binding to NRP-1. AID 602438, 2012. 360,000 tested, 0.85% active;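 active means inhibition or corrected inhibition above about 18%, plus a signal ratio from 0.5 to 1.5, limit read from the data, passing the limit was not always enough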
A3G deaminase – APOBEC3G DNA deaminase inhibitors, primary screen, biochemical, fluorescence, single-stranded DNA substrate, uHTS; DNA dC->dU-editing enzyme APOBEC-3G (Homo sapiens), Q9HC16; recombinant A3G, ssDNA deamination FAM/TAMRA fluorescence; inhibition, % at 20 µM; 330,000 tested, 0.28% active;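 active means inhibition of at least 40% at 20 µM, with no more than 30% in the related APOBEC3A deaminase screen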;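 further: plate controls were DMSO wells with A3G for no effect and wells lacking A3G enzyme for full effect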
Target sequence (Q9HC16 whole entry, looked up): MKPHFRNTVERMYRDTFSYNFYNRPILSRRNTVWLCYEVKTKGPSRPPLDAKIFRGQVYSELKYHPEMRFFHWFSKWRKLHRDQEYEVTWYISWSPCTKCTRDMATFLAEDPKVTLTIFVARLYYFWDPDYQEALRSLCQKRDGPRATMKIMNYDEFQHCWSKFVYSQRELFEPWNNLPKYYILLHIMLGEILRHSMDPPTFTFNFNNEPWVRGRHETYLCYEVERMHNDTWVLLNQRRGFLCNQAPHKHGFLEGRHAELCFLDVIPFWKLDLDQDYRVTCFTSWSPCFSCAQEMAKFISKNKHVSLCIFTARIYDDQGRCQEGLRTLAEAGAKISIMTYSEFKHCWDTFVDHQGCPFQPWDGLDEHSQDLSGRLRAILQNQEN
* = called active by the depositor; nt = not tested or not shown. Rows were chosen to be rich in hits. Some 2.4% of all compounds tested hit in one or more screens of this group.

SMILES	ADAM17 inh	APOBEC3A inh	ADAM10 inh	CendR NRP1 mod	A3G deaminase
CCCNC(=O)c1cc(C2CCCCN2S(=O)(=O)c2ccc(OC)cc2)on1 (stereo not given)	-3	nt	-4	0	nt
O=C(CC[C@H]1O[C@@H](n2cnc3c(NC(=O)c4ccccc4)ncnc32)[C@H](O)[C@@H]1O)NCC(F)(F)F	-8	nt	-3	20*	nt
COc1cc(S(=O)(=O)NC2CCCCC2)ccc1F	-16	1	-28	-11	-5
Cc1ccc(O)c(CNCCNCc2cc(C)ccc2O)c1	1	0	3	25*	-3
CCOc1ccc(S(=O)(=O)NC2=NCCCCC2)cc1	4	-3	2	18*	-9
Cc1c(C(=O)Nc2ccc(OC(F)(F)F)cc2)sc2nc3n(c(=O)c12)CCC3	0	0	-16	44*	-6
Cn1c(=O)c(Nc2ccc(Cl)cc2)c2c3c(cccc31)C(=O)c1ccccc1-2	-1	-6	2	nt	-19
OCC[C@@H]1C[C@H](O)[C@@H](O)[C@@]2(CCCCO2)O1	1	1	0	27*	32
C/C(=N\NC(=O)c1cc(O)ccc1O)c1cccc(NC(=O)c2cccc(Cl)c2)c1	-24	17	-62	23*	11
NC(=O)c1ncn([C@@H]2O[C@H](C(=O)N[C@H](Cc3ccccc3)C(=O)O)[C@@H](O)[C@H]2O)n1	-5	nt	-11	nt	nt
C=CC[C@@H](CC(=O)N[C@@H](CO)Cc1ccccc1)C(=O)N[C@@H](COC(=O)[C@@H](CC=C)CC(=O)OC(C)(C)C)Cc1c[nH]c2ccccc12	5	-1	9	-15	-1
CC(C)(C)OC(=O)N1CCC(N[C@@H](Cc2c[nH]c3ccccc23)C(=O)NCC(c2ccccc2)c2ccccc2)(C(=O)NC2CCCCC2)CC1	6	nt	14	nt	nt
Cc1cc(-c2n[nH]c(=S)n2N=Cc2ccc(-c3ccccc3)cc2)n[nH]1	-1	nt	0	nt	nt
O=C(CSc1cn(CCNC(=O)c2c(F)cccc2F)c2ccccc12)NCC1CCCO1 (stereo not given)	0	-2	0	-9	-6
CC(C)(C)c1ccc(S(=O)(=O)Nc2ccc(C(=O)N3CCCC3)cc2)cc1	0	3	5	19	-3
C=C1CCN([C@@H](CC(C)C)C(=O)NCc2ccco2)S(=O)(=O)c2ccccc21	-3	0	-1	11	-6
COC(=O)C(C(=O)OC)c1ccccc1[N+](=O)[O-]	0	-5	5	31*	-6
COc1ccc(CNC(=O)Cn2ccc(N)nc2=O)cc1	2	1	4	32*	-9
CC(C)NC(=O)N(C)C[C@H]1Oc2ccc(NC(=O)Nc3ccccc3)cc2C(=O)N([C@H](C)CO)C[C@@H]1C	0	1	-6	34*	-2
CC(=O)Oc1ccc([C@@H]2COc3c(ccc4c3C=CC(C)(C)O4)C2)c(OC(C)=O)c1	-1	-1	6	-4	-7
C[C@@H](c1ccccc1)N1C[C@@H](COCc2ccccc2)Oc2cc(N3CC[C@@H](N(C)C)C3)ccc2S1(=O)=O	5	nt	10	25*	nt
CC(C(=O)Nc1ccccc1Oc1ccccc1)c1ccccc1 (stereo not given)	-3	-1	3	5	-5
C=CCN1C=C2C(=O)C(C)(OC(=O)c3cnc4ccccc4n3)C(=O)C=C2C=C1/C=C/COC (stereo not given)	-9	13	-28	31*	8
O=C(c1ccccc1)C1CC1c1ccccc1 (stereo not given)	-1	nt	-8	38*	nt
COc1ccc(-c2csc(C(O)c3ccc(F)c(F)c3)n2)cn1 (stereo not given)	-2	nt	-3	21*	nt
SMILES	ADAM17 inh	APOBEC3A inh	ADAM10 inh	CendR NRP1 mod	A3G deaminase
Cc1c(C(=O)N(C)Cc2ccccc2)oc2ccc(S(=O)(=O)N3CCCC3)cc12	-2	-3	11	25*	-5
C[C@@H]1[C@@H](O)C[C@]2(C[C@@H](O)c3ccccc3O2)O[C@H]1c1ccccc1	0	nt	-4	nt	nt
Cc1ccc(C)c(NS(=O)(=O)c2cc(C(=O)NCC3CCCO3)ccc2C)c1 (stereo not given)	4	0	-4	-14	-5
O=C(NC1CCCCN(Cc2cccc(Cl)c2)C1=O)c1ccc(F)c(F)c1 (stereo not given)	-3	nt	-13	nt	nt
Cc1cc(C)cc(OCCCn2ccnc2)c1	2	-8	-1	27*	-4
CCOC(=O)[C@]12CCCCC/C=C\1N(CCc1ccc(Cl)cc1)C(=O)[C@H]2CC(=O)NCc1cccs1	4	nt	9	nt	nt
O=C(CNC(=O)C1CCCCC1)NC1=NCCS1	3	0	5	3	2
O=C(O)c1ccc(CSc2nnc(COc3ccccc3)o2)cc1	-2	1	-3	22*	-4
COc1ccc(C2=CC(c3ccc(F)cc3)n3nnnc3N2)cc1 (stereo not given)	-59	-1	-160	35*	2
CCN1Cc2nnn(Cc3ccccc3)c2-c2cc(F)ccc2S1(=O)=O	-1	nt	-3	nt	nt
Cc1ccc(NC(=O)CN(C)Cc2ccc(Cl)cc2)cc1	8.8*	2	7	9	-6
COc1ccc(-c2noc(CN(C(=O)c3ccc4c(c3)OCO4)C(C)C)n2)cc1	3	-4	-1	28*	-4
Cc1nn(-c2ccccc2)nc1CNC(=O)C(C)Cc1ccccc1 (stereo not given)	-3	-4	-2	4	-9
COc1ccccc1NC(=O)NNC(=O)C(C)Oc1ccc2ccccc2c1 (stereo not given)	1	-1	4	-3	-10
Cc1ccc(S(=O)(=O)N(C)C)cc1NC(=O)COC(=O)c1ccc2c(c1)OCCO2	-1	0	-3	1	-9
O=C1C(C=NCCN2CCOCC2)=C(O)c2ccccc21	1	2	6	27*	-3
O=c1ccc2cccc([N+](=O)[O-])c2[nH]1	-3	nt	-6	22*	nt
CCC(C)n1c(-c2cccc(S(=O)(=O)N3CCOCC3)c2)n[nH]c1=S (stereo not given)	-1	-4	-3	2	26
CCOC(=O)[C@]12CCCC=C1N(CCCOC)C(=O)[C@@H]2CC(=O)NCc1cccc2ccccc12	0	nt	8	nt	nt
COc1ccc(/C=N/NC(=O)c2ccc(NC(=O)C3CCCCC3)cc2)cc1O	-4	2	2	0	1
Cc1ccc(S(=O)(=O)N2CCC(=O)N(C(COCc3cccc(C(F)(F)F)c3)C(C)C)CC2)cc1 (stereo not given)	nt	6	nt	23*	-2
O=C(COC(=O)c1cc(Cl)ccc1O)NCCC1=CCCCC1	-7	-3	-12	20*	-8
